SMILES strings stand for the structures. Where “and” joins values, the source holds several entries; their conditions need not be identical. Equal values may be shown once. Inconclusive results are not listed. A number with no mark means an inactive call. Calls of active or inactive are those of the source. Calls come from the whole dose curve; as a rule, active = well fitted curve in the direction sought with a large enough effect in the repeat runs; inconclusive = weak or mixed curves; inactive = no such curve, though single readings can be large; an effect the other way counts as inactive or inconclusive.
% is set by controls: 0 for no effect and ±100 for the full control effect; potency is the fitted concentration of half-maximal effect.

The first assay can be described thus: qHTS RealTime-Glo MT Cell Viability Assay in HepG2 cells - 40 hour (AID 1224870). Note: nearly all actives have a fitted effect of over 50% in size. The conditions noted are these: RealTime-Glo luminescence; series mostly up to 76.8 µM; activity change, negative = cytotoxic: at the top concentration. The procedure, abridged: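 HepG2 cells (600/well) mixed with RealTime-Glo MT reagent, settled 5 h at 37 C/5% CO2 before compound addition. Nonlytic NanoLuc luminescence from viable-cell prosubstrate reduction read repeatedly during 40 h treatment at 37 C.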
(In general: Quantitative high-throughput screening tests each substance at several concentrations.)
Consider `COP(=S)(OC)Oc1nc(Cl)c(Cl)cc1Cl`, for which the “activity change, negative = cytotoxic” value was 0.9%.

Take `[O-][Cl+3]([O-])([O-])O`: the “activity change, negative = cytotoxic” value is 0.868%.

Turning to `CCCCC/C=C\C/C=C\C/C=C\C/C=C\CCCC(=O)NCC(=O)O`, the “activity change, negative = cytotoxic” value was 0.364% [at 35.3 µM].

For the compound `c1ccc(Nc2ccc(Nc3ccccc3)cc2)cc1`, the “activity change, negative = cytotoxic” value is -2.18%.

As to `O=Cc1ccccc1`, the “activity change, negative = cytotoxic” value was 1.58%.

As for `N#CC(C#N)=NNc1cccc(Cl)c1`, the Potency was 19.5 µM (active).

Consider `CC[C@H](C)[C@H]1O[C@]2(C=C[C@@H]1C)C[C@@H]1C[C@@H](C/C=C(\C)[C@@H](O[C@H]3C[C@H](OC)[C@@H](O[C@H]4C[C@H](OC)[C@@H](NC)[C@H](C)O4)[C@H](C)O3)[C@@H](C)/C=C/C=C3\CO[C@@H]4[C@H](O)C(C)=C[C@@H](C(=O)O1)[C@]34O)O2`, for which the Potency is 9.77 µM (active).

`Nc1cc(Cl)ccc1Cl`: the “activity change, negative = cytotoxic” value is -1.03%.

`C1=CCC=C1`: the “activity change, negative = cytotoxic” value is 2.24%.

For the compound `BrCC(Br)(Br)Br`, the “activity change, negative = cytotoxic” value is -2.14%.

As to `CCC(OC(C)=O)C(CC(C)NC)(c1ccccc1)c1ccccc1` (stereo unspecified), the Potency was 62.2 µM (active).

`O=C1C2(Cl)C3(Cl)C4(Cl)C(Cl)(Cl)C5(Cl)C3(Cl)C1(Cl)C5(Cl)C24Cl` (stereo unspecified): the Potency is 54 µM (active) and 46.9 µM (active).

Consider `CSC(C)(C)/C=N/O`, for which the “activity change, negative = cytotoxic” value is -0.528%.

As for `NC(=O)C(Cl)Cl`, the “activity change, negative = cytotoxic” value was 1.26%.

Consider `CN(C)CCc1c[nH]c2ccccc12`, for which the “activity change, negative = cytotoxic” value was 0.456%.

Consider `CCCCn1cc[n+](C)c1` (tested in a mixture with another compound), for which the “activity change, negative = cytotoxic” value is 0.779%.

As for `CCC(C)c1cccc(C(C)CC)c1O` (stereo unspecified), the “activity change, negative = cytotoxic” value was 0.787%.

With `Fc1ccc(C(OCCN2CCN(CCCc3ccccc3)CC2)c2ccc(F)cc2)cc1`, the Potency is 26.8 µM (active).

`CCN(CC)CCN1C(=O)CN=C(c2ccccc2F)c2cc(Cl)ccc21`: the “activity change, negative = cytotoxic” value is 3.32% [at 35.3 µM].

As for `Nc1ccccc1-c1ccccc1`, the “activity change, negative = cytotoxic” value was 1.44%.

Consider `O=[N+]([O-])c1cc(C(F)(F)F)c(Cl)c([N+](=O)[O-])c1Nc1ncc(C(F)(F)F)cc1Cl`, for which the Potency is 11 µM (active).

As for `CCCCn1cc[n+](C)c1.[Cl][Fe-]([Cl])([Cl])[Cl]`, the “activity change, negative = cytotoxic” value is 1.24%.

On to `Nc1nc(N)nc(Cl)n1`, for which the “activity change, negative = cytotoxic” value is 1.84%.

For `Oc1cccc(Cl)c1Cl`, the “activity change, negative = cytotoxic” value is 4.18%.

Regarding `Brc1cccc(-c2ccccc2)c1`, the “activity change, negative = cytotoxic” value was 1.9%.

For `CCCCCON=O`, the “activity change, negative = cytotoxic” value is -5.79%.

As to `CC(=O)C(Cl)C(=O)N(C)C` (stereo unspecified), the “activity change, negative = cytotoxic” value is 0.681%.

Regarding `COc1ccc2[nH]cc(CCN(C(C)C)C(C)C)c2c1`, the “activity change, negative = cytotoxic” value is -0.277%.

As to `Cc1ccn2nc(S(=O)(=O)Nc3c(F)cccc3F)nc2n1`, the “activity change, negative = cytotoxic” value is 2.57%.

As for `COC(=O)C(C)N(C(=O)c1ccco1)c1c(C)cccc1C` (stereo unspecified), the “activity change, negative = cytotoxic” value was -3.79%.

Consider `CN1CCc2cc(Cl)c(O)cc2[C@H]2c3ccccc3CC[C@@H]21`, for which the “activity change, negative = cytotoxic” value was 1.57% [at 35.3 µM].

Turning to `[C-]1=CC=CC1.[Cl][Zr+2][Cl].c1cc[cH-]c1`, the “activity change, negative = cytotoxic” value was -0.5%.

For `O=c1c2ccccc2c(=O)c2c1cc(Cl)c1[nH]c3c([nH]c12)c(Cl)cc1c(=O)c2ccccc2c(=O)c13`, the “activity change, negative = cytotoxic” value is -0.161%.

As to `N#CSCc1ccccc1`, the “activity change, negative = cytotoxic” value is -3.49%.

Turning to `ClC1=C(Cl)[C@]2(Cl)[C@H]3[C@H]([C@@H]4C=C[C@H]3C4)[C@@]1(Cl)C2(Cl)Cl`, the “activity change, negative = cytotoxic” value is -14%.

Consider `CN(C)C(=S)SSC(=S)N(C)C`, for which the Potency is 54.2 µM (active) and 219 nM (active) and 169 nM (active).

The next assay can be described thus: A CellTox Green Cytotoxicity Assay to monitor cytotoxicity in HEK293 cells - 40 hour (AID 1224871). Note: nearly all actives have a fitted effect of over 45% in size. The note with it: CellTox Green fluorescence; series mostly up to 76.8 µM; cytotoxicity increase: at the top concentration. The procedure, abridged:
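Nonlytic real-time cytotoxicity: HEK293 + CellTox Green reagent plated, 5 h preincubation, pintool compound addition (23 nL in DMSO), 37 C for 40 h, fluorescence measured at successive time points.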
As for `COP(=S)(OC)Oc1nc(Cl)c(Cl)cc1Cl`, the “cytotoxicity increase” value was -3.4%.

Take `[O-][Cl+3]([O-])([O-])O`: the “cytotoxicity increase” value was -7.14%.

Turning to `CCCCC/C=C\C/C=C\C/C=C\C/C=C\CCCC(=O)NCC(=O)O`, the “cytotoxicity increase” value was 5.48% [at 35.3 µM].

Take `O=Cc1ccccc1`: the “cytotoxicity increase” value was 15.3%.

`N#CC(C#N)=NNc1cccc(Cl)c1`: the Potency was 49 µM (active).

In the case of `CC[C@H](C)[C@H]1O[C@]2(C=C[C@@H]1C)C[C@@H]1C[C@@H](C/C=C(\C)[C@@H](O[C@H]3C[C@H](OC)[C@@H](O[C@H]4C[C@H](OC)[C@@H](NC)[C@H](C)O4)[C@H](C)O3)[C@@H](C)/C=C/C=C3\CO[C@@H]4[C@H](O)C(C)=C[C@@H](C(=O)O1)[C@]34O)O2`, the Potency is 11 µM (active).

Turning to `Nc1cc(Cl)ccc1Cl`, the “cytotoxicity increase” value is 1.56%.

For `C1=CCC=C1`, the “cytotoxicity increase” value was -15.5%.

Consider `CCC(OC(C)=O)C(CC(C)NC)(c1ccccc1)c1ccccc1` (stereo unspecified), for which the Potency is 62.2 µM (active).

Consider `O=C1C2(Cl)C3(Cl)C4(Cl)C(Cl)(Cl)C5(Cl)C3(Cl)C1(Cl)C5(Cl)C24Cl` (stereo unspecified), for which the Potency is 42.9 µM (active) and 52.6 µM (active).

For the compound `O=C1C(Cl)=C(Cl)C(=O)C(Cl)=C1Cl`, the Potency is 17.3 µM (active) and 19.5 µM (active).

As to `CSC(C)(C)/C=N/O`, the “cytotoxicity increase” value is -14.6%.

On to `NC(=O)C(Cl)Cl`, for which the “cytotoxicity increase” value is 0.54%.

For the compound `CN(C)CCc1c[nH]c2ccccc12`, the “cytotoxicity increase” value is -14.6%.

As for `CCCCn1cc[n+](C)c1` (tested in a mixture with another compound), the “cytotoxicity increase” value is -5.98%.

For the compound `CCC(C)c1cccc(C(C)CC)c1O` (stereo unspecified), the Potency is 27.5 µM (active).

Regarding `Fc1ccc(C(OCCN2CCN(CCCc3ccccc3)CC2)c2ccc(F)cc2)cc1`, the Potency was 21.3 µM (active).

In the case of `CCN(CC)CCN1C(=O)CN=C(c2ccccc2F)c2cc(Cl)ccc21`, the “cytotoxicity increase” value was 14.7% [at 35.3 µM].

For the compound `O=[N+]([O-])c1cc(C(F)(F)F)c(Cl)c([N+](=O)[O-])c1Nc1ncc(C(F)(F)F)cc1Cl`, the Potency was 24.5 µM (active).

With `CCCCn1cc[n+](C)c1.[Cl][Fe-]([Cl])([Cl])[Cl]`, the “cytotoxicity increase” value is -0.728%.

Turning to `S=C=NCCc1ccccc1`, the Potency is 43.7 µM (active).

For `Nc1nc(N)nc(Cl)n1`, the “cytotoxicity increase” value was 0.506%.

Consider `Oc1cccc(Cl)c1Cl`, for which the “cytotoxicity increase” value is 4.65%.

Consider `Brc1cccc(-c2ccccc2)c1`, for which the Potency is 39.2 µM (active).

Take `CCCCCON=O`: the “cytotoxicity increase” value is -0.638%.

`COc1ccc2[nH]cc(CCN(C(C)C)C(C)C)c2c1`: the “cytotoxicity increase” value was 4.44%.

For the compound `Cc1ccn2nc(S(=O)(=O)Nc3c(F)cccc3F)nc2n1`, the “cytotoxicity increase” value was -11.6%.

With `COC(=O)C(C)N(C(=O)c1ccco1)c1c(C)cccc1C` (stereo unspecified), the “cytotoxicity increase” value was 5.3%.

Take `CN1CCc2cc(Cl)c(O)cc2[C@H]2c3ccccc3CC[C@@H]21`: the “cytotoxicity increase” value is 0.768% [at 35.3 µM].

Turning to `[C-]1=CC=CC1.[Cl][Zr+2][Cl].c1cc[cH-]c1`, the “cytotoxicity increase” value was 1.01%.

With `O=c1c2ccccc2c(=O)c2c1cc(Cl)c1[nH]c3c([nH]c12)c(Cl)cc1c(=O)c2ccccc2c(=O)c13`, the “cytotoxicity increase” value is -9.81%.

Consider `N#CSCc1ccccc1`, for which the “cytotoxicity increase” value was -6.96%.

Take `ClC1=C(Cl)[C@]2(Cl)[C@H]3[C@H]([C@@H]4C=C[C@H]3C4)[C@@]1(Cl)C2(Cl)Cl`: the Potency is 54.9 µM (active) and 49 µM (active).

For the compound `O=C(N[C@@H]1N=C(c2ccccc2F)c2cccc3c2N(CC3)C1=O)c1cc2ccccc2[nH]1`, the Potency was 6.01 µM (active).

`CN(C)C(=S)SSC(=S)N(C)C`: the Potency is 216 nM (active) and 195 nM (active) and 239 nM (active).
